CR mimetic SO – reduction of superoxide in aged yeast, primary screen, HTS | S. cerevisiae aged cells, superoxide DHE fluorescence; active compounds read low | superoxide response (% of plate mean), % at 10 µM | actives 0.18% (n = 330,000);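 active = superoxide response under a set limit, about three screen SD below normal, cut at about 65% in these data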;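 also: yeast aged for seven days with compound at 30 °C before DHE staining; 100% = average MFI of all compound-treated wells on the plate with controls excluded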
PLC-beta3 inh – human PLC-beta3 inhibitors, primary screen, biochemical, fluorescence. Purified PLC-beta3, fluorogenic substrate. inhibition, % at 12.2 µM. actives 0.18% (n = 370,000). AID 720704, 2013; in the data active = inhibition above about 11%;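 also: 0% = median of compound wells on plate and 100% = full blocker control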
AHR activator – AHR activators, primary screen, cell-based, luminescence, luciferase reporter, human; Aryl hydrocarbon receptor (Homo sapiens), P35869; AHR-responsive luciferase reporter cells; actives 2.5% (n = 320,000); activation, % at 5 µM; AID 2796, 2010; in the data active = activation above about 47%;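 also: 0% = vehicle wells and 100% = reference agonist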
sPLA2-III inh – human group III sPLA2 inhibitors, primary screen, biochemical, QFRET, BODIPY PC-A2 liposome substrate | Group 3 secretory phospholipase A2 (Homo sapiens), Q9NZ20 | QFRET BODIPY PC-A2 liposome hydrolysis, fluorescence | inhibition, % at 12.2 µM | actives 0.56% (n = 370,000) | AID 743126, 2013;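 active = inhibition above mean plus 3 SD of compounds lying within the high and low control bounds, cut at about 19% in these data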;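 also: 0% = median of test compound wells and 100% = no enzyme DMSO wells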
PLC-gamma1 inh – PLC-gamma1 enzyme inhibitors, primary screen, biochemical, fluorescence, purified enzyme | inhibition, % at 12.2 µM | fluorogenic substrate | actives 0.84% (n = 370,000) | AID 720700, 2013; in the data active = inhibition above about 9.5%
Target sequence (P19174 whole entry, looked up): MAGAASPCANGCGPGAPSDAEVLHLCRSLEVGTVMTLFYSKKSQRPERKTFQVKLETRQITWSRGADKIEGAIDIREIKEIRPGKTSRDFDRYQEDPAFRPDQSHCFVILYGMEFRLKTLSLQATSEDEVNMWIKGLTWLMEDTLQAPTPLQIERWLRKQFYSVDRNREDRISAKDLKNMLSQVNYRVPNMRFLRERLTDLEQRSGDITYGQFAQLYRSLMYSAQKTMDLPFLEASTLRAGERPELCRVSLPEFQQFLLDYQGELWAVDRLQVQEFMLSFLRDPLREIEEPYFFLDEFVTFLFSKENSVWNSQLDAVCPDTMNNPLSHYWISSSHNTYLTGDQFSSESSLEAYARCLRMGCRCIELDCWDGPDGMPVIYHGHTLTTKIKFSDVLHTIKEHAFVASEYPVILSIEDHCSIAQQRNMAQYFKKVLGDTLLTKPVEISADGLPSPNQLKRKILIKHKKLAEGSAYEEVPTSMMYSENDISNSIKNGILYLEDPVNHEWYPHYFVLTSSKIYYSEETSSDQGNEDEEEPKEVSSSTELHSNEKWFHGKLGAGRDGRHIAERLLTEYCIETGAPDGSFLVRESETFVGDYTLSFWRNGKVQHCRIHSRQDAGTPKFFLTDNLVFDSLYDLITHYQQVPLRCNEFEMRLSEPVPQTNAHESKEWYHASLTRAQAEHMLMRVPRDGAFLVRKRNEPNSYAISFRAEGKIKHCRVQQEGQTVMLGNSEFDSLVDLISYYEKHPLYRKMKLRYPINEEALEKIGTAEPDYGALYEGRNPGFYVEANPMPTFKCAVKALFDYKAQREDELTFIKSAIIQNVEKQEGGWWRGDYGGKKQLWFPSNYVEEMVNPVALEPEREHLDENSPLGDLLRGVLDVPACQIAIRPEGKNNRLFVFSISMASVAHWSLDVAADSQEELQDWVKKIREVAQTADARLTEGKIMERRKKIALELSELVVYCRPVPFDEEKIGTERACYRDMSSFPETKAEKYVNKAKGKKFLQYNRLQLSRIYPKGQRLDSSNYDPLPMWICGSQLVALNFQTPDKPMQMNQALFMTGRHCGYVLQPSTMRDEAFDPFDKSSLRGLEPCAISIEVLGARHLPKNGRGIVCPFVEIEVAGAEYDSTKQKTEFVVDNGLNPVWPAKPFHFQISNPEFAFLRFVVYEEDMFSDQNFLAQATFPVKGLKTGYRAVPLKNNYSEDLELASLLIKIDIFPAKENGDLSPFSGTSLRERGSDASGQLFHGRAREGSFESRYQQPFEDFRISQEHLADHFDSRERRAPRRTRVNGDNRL
HIF activator – HIF pathway transcriptional activators, primary screen, cell-based, U2OS HRE-luciferase, luminescence | actives 0.32% (n = 300,000) | activation, % at 7.5 µM (by protocol) | U2OS HRE-luciferase reporter; normalized: DMSO 0%, desferrioxamine 100%;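 active = mean activation of at least 10% of the iron chelator positive control signal, with at least half of replicates also reaching 10%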
AHR act confirm – AHR activators, confirmation, cell-based, luminescence, luciferase reporter, human | human cells, AHR-responsive luciferase reporter | shares compounds with AHR activator | actives 87% (n = 2,300) | activation, % at 9 µM; in the data active = activation above about 49%;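 also: HepG2 hepatoma cells carrying a DRE-driven firefly luciferase reporter; 0% = vehicle wells and 100% = reference agonist wells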
PXR counter – human PXR activators, counter-screen for AHR activator project, cell-based, luciferase luminescence; shares compounds with AHR activator; cell-based PXR reporter; activation, % at 11.6 µM; actives 88% (n = 2,300); in the data active = activation above about 11%;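 also: human hepatoma DPX-2 cells expressing full-length human PXR; 0% = DMSO and 100% = reference agonist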
Active calls of the source: *; ? = inconclusive; · = no result given. Rows were chosen to be rich in hits. Some 3.9% of all compounds tested hit in one or more screens of this group.

SMILES	CR mimetic SO	PLC-beta3 inh	AHR activator	sPLA2-III inh	PLC-gamma1 inh	HIF activator	AHR act confirm	PXR counter
COc1ccccc1CC(=O)O/N=C(\N)Cc1cccc2ccccc12	112	-18	7	-6	-14	0	·	·
CCC(C)(C)N(C(=O)CCC(=O)Nc1cc(C)on1)C(C(=O)NC(C)(C)C)c1ccc(OC)cc1 (stereo not given)	91	0	0	-6	-3	-1	·	·
COc1ccc(C(=O)O/N=C(\N)c2ccc(OC)c(OC)c2)c(OC)c1	90	·	0	·	·	2	·	·
COc1ccc(C(=O)Nc2ccccc2C(=O)N/N=C/c2ccco2)cc1	98	-3	137*	-1	-4	1	100*	29*
Cc1ccc(NC(=O)c2cccc3cccnc23)cc1	101	-7	121*	3	2	5	110*	30*
COc1ccc(OC)c2c1C(=O)c1ccccc1C2=O	117	-16	22	-3	-8	-1	·	·
O=C(Nc1cc([N+](=O)[O-])ccc1Cl)c1ccc2c(c1)OCO2	90	-1	106*	-1	0	0	100*	23*
C=CCN1[C@@H](CC(C)C)COc2cc(F)ccc2S1(=O)=O	·	0	·	7	-1	·	·	·
O=c1nc(NCc2ccco2)sc2ncccc12	117	0	-1	2	1	·	·	·
Nn1c(SCC(=O)Nc2ccc(N3CCOCC3)cc2)nnc1-c1ccccc1F	99	-6	4	6	2	·	·	·
Cc1ccc(-c2nc3ccc(Cl)cc3c(=O)n2O)cc1	125	-26	14	-13	-15	-2	·	·
Cc1ccc(NCc2nc3ccccc3n2C)cc1C	98	-13	103*	10	-6	-3	127*	26*
Cc1nc2nc(-c3cccnc3)nn2c(C)c1Cl	96	2	98*	-4	0	2	112*	29*
CN=C(Nc1ccc(Cl)cc1)c1ccc(C(F)(F)F)cc1	98	5	85*	5	15*	1	98*	45*
Cc1ccnc2ccc(-c3nc4ccccc4o3)cc12	96	-110	87*	-3	-96	·	183*	54*
CSc1ccccc1C(=O)N1CCCCC1	103	-5	2	8	-1	0	·	·
O=C(Nc1ccc(Cl)cc1)Nc1ccon1	109	-8	97*	-6	-2	4	76*	14*
COc1cc(CN2CCNC(=O)C2CC(=O)NC2CCCC2)cc(OC)c1 (stereo not given)	117	-22	3	1	-11	0	·	·
C[C@H]1CN([C@@H](C)CO)C(=O)CCCn2nncc2CO[C@@H]1CN(C)C(=O)c1ccc(N2CCN(C)CC2)cc1	·	1	·	2	1	·	·	·
CC(C)(C)Cc1c(-c2ccc(Cl)cc2)nc2ccc(Cl)cn12	·	2	·	-2	0	·	·	·
CCOC(=O)CC[C@@]1(C(=O)OCC)C[C@@H](CC(=O)NCC23CC4CC(CC(C4)C2)C3)C(=O)N2CCCC=C21	·	2	·	-6	0	·	·	·
CCn1nnnc1SCC(=O)Nc1nc2ccccc2s1	92	-5	86*	0	-3	1	61*	42*
COc1ccc(Br)cc1C(=O)Nc1cc(C)cc(C)c1	96	2	113*	-2	7	1	100*	18*
Cc1cccc(C(=O)N[C@H](C(=O)Nc2ncc(C)s2)C(C)C)c1	107	-4	104*	-3	2	0	19	364*
COc1ccc([N+](=O)[O-])cc1N/C(=N/S(=O)(=O)c1ccccc1)c1ccccc1	105	1	113*	-11	-2	0	84*	133*
SMILES	CR mimetic SO	PLC-beta3 inh	AHR activator	sPLA2-III inh	PLC-gamma1 inh	HIF activator	AHR act confirm	PXR counter
CCC(=O)Nc1nc(-c2ccccc2)ns1	109	0	102*	1	4	2	84*	32*
COc1ccc(CCN2Cc3c(N)cccc3C2=O)cc1OC	100	-7	83*	3	4	-1	1	12*
COc1ccc(C(=O)Nc2ccc(Cl)cc2C(=O)NCc2ccco2)cc1OC	97	-11	0	1	-8	-2	·	·
CC1=CCC2C(=O)N(c3ccc(C)c(Br)c3)C(=O)C2C1 (stereo not given)	91	4	90*	-6	0	0	3	87*
NC(=O)c1ccc(NC(=O)COC(=O)c2cc3ccccc3cc2O)cc1	112	-87	14	1	-69	·	·	·
CCN(C(=O)C1CCN(c2ncccn2)CC1)c1ccccc1	·	-9	·	1	-12	·	·	·
C=CCN(CC#CC(=C)C)CC1CC1	·	0	·	4	-3	·	·	·
O=S1(=O)c2ccc(Br)cc2OC[C@H](Cc2ccccc2)N1Cc1cn(Cc2ccc(C(F)(F)F)cc2)nn1	·	2	·	3	2	·	·	·
COc1ccc(C(C)NC(=O)c2ccccc2)cc1 (stereo not given)	95	·	-1	·	·	1	·	·
Fc1ccccc1Nc1nc2ccccc2n2nnnc12	113	-51	96*	-11	-37	3	74*	11*
O=C1CC(c2cc([N+](=O)[O-])ccc2Cl)c2c(ccc3ccccc23)N1 (stereo not given)	100	3	5	-4	1	-1	·	·
CCN(C1CCS(=O)(=O)C1)S(=O)(=O)c1ccc2ccccc2c1 (stereo not given)	95	3	0	-5	2	0	·	·
CC(=O)Nc1nc(C)c(-c2csc(Nc3ccccn3)n2)s1	95	-50	116*	-7	-23	?	108*	32*
Cc1cc(-c2ccccc2)nc(N2CCN(c3ccccn3)CC2)n1	102	-2	81*	-2	1	0	93*	19*
O=C(Nc1ccc(Cl)cc1)c1sccc1-n1cccc1	98	-5	138*	-10	2	0	145*	28*
c1ccc2c(c1)CCN(c1nc3ccccc3n3cnnc13)C2	105	-24	86*	-4	-22	1	66*	19*
CCCC/C=C1/[C@H](c2ccccc2)N(C)C2=N[C@H](c3ccccc3)CC(=O)N21	·	-1	·	-4	-2	·	·	·

Screening data (PubChem BioAssay)
